# Experimental data taken from PubChem BioAssay (EPA / NIEHS).
# Records with an inconclusive call do not appear. More than one record can exist for a structure, and the calls need not agree. The source made the active and inactive calls. The calls were made as follows, unless noted: active = hit-call score of the fitted dose curve at least 0.9, where 1 is the maximum; inconclusive = response in the unintended direction; inactive = score below 0.9.
# Experiments:
# [1] = ATG_VDRE_CIS: Attagene CIS-FACTORIAL HepG2 Assay for human Vitamin D Receptor Element (VDRE) (AID 2282968; active = hit-call score of the fitted dose curve at least 0.9, where 1 is the maximum; inactive = score below 0.9); settings: HepG2 VDRE cis-reporter transcription, actives raise or lower the signal
# How it was run: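 Readout is VDRE-driven reporter mRNA reflecting endogenous factor activity in human HepG2 cells, sampled 24 h post-dose. Quantification used labelled RT-PCR products separated by capillary electrophoresis; bidirectional analysis relative to DMSO.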
# [2] = molecular target: Nuclear receptor subfamily 1 group I member 3 (Homo sapiens) (UniProt Q14994); test: ATG_CAR_TRANS: Attagene TRANS-FACTORIAL HepG2 Assay for human Constitutive Androstane Receptor (CAR) (AID 2282969); settings: HepG2 Attagene TRANS-FACTORIAL CAR reporter;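 also: activators raise reporter mRNA above DMSO so AC50 marks induction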
# How it was run: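 Signal is reporter mRNA induction relative to DMSO, measured 24 h after dosing by RT-PCR with fluorescent primer extension and capillary electrophoresis. Human HepG2 liver cells carried transiently transfected chimeric NR-Gal4/GAL4-UAS reporter constructs.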
# [3] = molecular target: X-box-binding protein 1 (Homo sapiens) (UniProt P17861); test: ATG_Xbp1_CIS: Attagene CIS-FACTORIAL HepG2 Assay for human X-box Binding Protein 1 (XBP1) (AID 2282972; active = hit-call score of the fitted dose curve at least 0.9, where 1 is the maximum; inactive = score below 0.9); settings: HepG2 XBP1 cis-element reporter, Attagene multiplex; actives raise or lower the signal
# How it was run: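 Read-out: fluorescent reporter mRNA fragments resolved by capillary electrophoresis after RT-PCR. Human HepG2 liver cells carried transfected cis-promoter reporter units and were exposed to chemicals for 24 hours. Gain or loss of signal fitted relative to DMSO baseline.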
# [4] = ATG_GAL4_TRANS: Attagene TRANS-FACTORIAL HepG2 Assay for GAL4 (Internal Marker) (AID 2282976); settings: HepG2 Attagene TRANS GAL4 internal marker reporter
# How it was run: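 Fluorescence from capillary electrophoresis of labelled RT-PCR products quantifies reporter mRNA induction after 24 h dosing of HepG2 cells carrying transfected GAL4-UAS reporter transcription units. Vehicle DMSO serves as baseline.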
# [5] = molecular target: Glucocorticoid receptor (Homo sapiens) (UniProt P04150); test: ATG_GR_TRANS: Attagene TRANS-FACTORIAL HepG2 Assay for human Glucocorticoid Receptor (GR) (AID 2282978); settings: HepG2 Attagene TRANS GR reporter, mRNA transcription;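 also: activators score as hits since higher reporter transcript over DMSO is fitted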
# How it was run: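 Transient MRTU transfection of HepG2 (GAL4-UAS reporters, exogenous NR-GAL4 chimeras), 24 h dosing. Readout: reporter transcript via RT-PCR + capillary electrophoresis fluorescence. Positive direction vs DMSO baseline.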
# [6] = molecular target: Bile acid receptor (Homo sapiens) (UniProt Q96RI1); test: ATG_FXR_TRANS: Attagene TRANS-FACTORIAL HepG2 Assay for Farnesoid X Receptor (FXR) (AID 2282979); settings: HepG2 Attagene TRANS FXR-GAL4 reporter transcription;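 also: hits raise reporter mRNA above DMSO so AC50 marks FXR activation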
# How it was run: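 Chimeric FXR-GAL4 activity in transiently transfected human HepG2 liver cells is scored as induction of reporter mRNA after 24 h of dosing. Detection uses RT-PCR with fluorescent labelling and capillary electrophoresis, with DMSO serving as baseline.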
# [7] = molecular target: Estrogen receptor (Homo sapiens) (UniProt P03372); test: ATG_ERa_TRANS: Attagene TRANS-FACTORIAL HepG2 Assay for human Estrogen Receptor alpha (ERa) (AID 2282970); settings: HepG2 Attagene TRANS ERa GAL4 reporter, mRNA
# How it was run: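 Transfected HepG2 cells carrying GAL4-UAS-driven reporter units were dosed for 24 hours. Total RNA was reverse-transcribed, reporter sequences PCR-amplified, FAM-labelled, HpaI-digested and resolved by capillary electrophoresis. Increases over DMSO control defined activity.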
# [8] = molecular target: Steroid hormone receptor ERR1 (Homo sapiens) (UniProt P11474); test: ATG_ERRa_TRANS: Attagene TRANS-FACTORIAL HepG2 Assay for human Estrogen-Related Receptor alpha (ERRa) (AID 2282971); settings: HepG2 Attagene TRANS reporter, ERRa transactivation
# How it was run: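 HepG2 cells were transiently transfected with multiple GAL4-UAS reporter units, then dosed with compound for 24 h. Total RNA was reverse-transcribed, reporter cDNA PCR-amplified and fluorescently labelled, and fragments resolved by capillary electrophoresis; induction was compared with DMSO.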
# [9] = molecular target: Estrogen-related receptor gamma (Homo sapiens) (UniProt P62508); test: ATG_ERRg_TRANS: Attagene TRANS-FACTORIAL HepG2 Assay for human Estrogen-Related Receptor gamma (ERRg) (AID 2282977); settings: HepG2 Attagene TRANS reporter, ERRg transactivation;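 also: hits increase reporter signal over DMSO so potencies reflect activators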
# How it was run: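 Exogenous NR-Gal4 chimera activity measured as reporter transcript induction after 24 h in transiently transfected HepG2 cells. RNA reverse-transcribed, PCR-amplified, 6-FAM-labelled and resolved by capillary electrophoresis; increase over DMSO baseline.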
# [10] = ATG_M_19_TRANS: Attagene TRANS-FACTORIAL HepG2 Assay for M19 Transcription Factor (Internal Marker) (AID 2282974); settings: HepG2 Attagene TRANS-FACTORIAL M19 internal marker reporter
# How it was run: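 24 h chemical exposure of transiently transfected HepG2 (MRTU library). RNA → oligo(dT) RT → PCR → 6-FAM labelling → HpaI cut → CE fluorescence. Positive-direction fit vs DMSO baseline; background internal-marker readout.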
# X-box-binding protein 1 (Homo sapiens), sequence (P17861 whole entry, looked up, the tested form may be a part): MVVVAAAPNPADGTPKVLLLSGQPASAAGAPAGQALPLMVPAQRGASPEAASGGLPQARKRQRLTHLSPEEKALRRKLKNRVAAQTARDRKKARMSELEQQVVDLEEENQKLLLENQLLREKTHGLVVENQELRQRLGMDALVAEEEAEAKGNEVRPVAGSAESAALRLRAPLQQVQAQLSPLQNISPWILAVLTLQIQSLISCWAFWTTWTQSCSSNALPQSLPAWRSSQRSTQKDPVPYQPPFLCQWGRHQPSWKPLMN
# Glucocorticoid receptor (Homo sapiens), sequence (P04150 whole entry, looked up, the tested form may be a part): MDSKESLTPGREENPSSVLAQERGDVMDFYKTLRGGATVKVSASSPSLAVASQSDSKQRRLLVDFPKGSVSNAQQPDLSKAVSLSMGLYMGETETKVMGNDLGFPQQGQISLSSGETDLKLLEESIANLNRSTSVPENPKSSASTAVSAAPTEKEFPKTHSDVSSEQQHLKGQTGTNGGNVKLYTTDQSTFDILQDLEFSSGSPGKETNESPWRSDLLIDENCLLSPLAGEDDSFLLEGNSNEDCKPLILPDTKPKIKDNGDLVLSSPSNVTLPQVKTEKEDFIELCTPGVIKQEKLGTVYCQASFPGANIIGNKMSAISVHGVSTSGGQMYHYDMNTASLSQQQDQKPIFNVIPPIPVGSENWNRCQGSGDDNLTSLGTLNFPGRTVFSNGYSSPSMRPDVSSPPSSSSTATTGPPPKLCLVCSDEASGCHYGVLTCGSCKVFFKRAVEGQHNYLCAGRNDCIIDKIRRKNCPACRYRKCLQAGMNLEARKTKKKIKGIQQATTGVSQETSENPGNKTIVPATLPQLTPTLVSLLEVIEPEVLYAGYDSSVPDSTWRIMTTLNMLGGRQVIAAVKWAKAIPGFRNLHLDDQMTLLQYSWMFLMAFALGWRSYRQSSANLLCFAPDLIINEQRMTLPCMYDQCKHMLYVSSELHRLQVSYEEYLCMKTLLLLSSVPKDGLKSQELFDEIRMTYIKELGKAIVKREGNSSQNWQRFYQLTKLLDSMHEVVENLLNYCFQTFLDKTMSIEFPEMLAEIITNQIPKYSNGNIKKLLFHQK
# Bile acid receptor (Homo sapiens), sequence (Q96RI1 whole entry, looked up, the tested form may be a part): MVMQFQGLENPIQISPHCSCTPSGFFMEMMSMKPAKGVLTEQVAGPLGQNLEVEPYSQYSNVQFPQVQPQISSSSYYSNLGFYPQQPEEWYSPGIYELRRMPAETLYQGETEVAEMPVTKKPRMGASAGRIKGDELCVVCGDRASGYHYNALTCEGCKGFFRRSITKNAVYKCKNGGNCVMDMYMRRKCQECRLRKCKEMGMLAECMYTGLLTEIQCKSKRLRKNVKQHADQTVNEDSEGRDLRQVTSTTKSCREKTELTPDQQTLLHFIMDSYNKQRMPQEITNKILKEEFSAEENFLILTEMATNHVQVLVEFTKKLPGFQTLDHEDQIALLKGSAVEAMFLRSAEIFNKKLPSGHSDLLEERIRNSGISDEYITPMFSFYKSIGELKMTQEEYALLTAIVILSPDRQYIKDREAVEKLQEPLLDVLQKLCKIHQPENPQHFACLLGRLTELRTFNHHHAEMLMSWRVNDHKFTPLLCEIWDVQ
# Estrogen receptor (Homo sapiens), sequence (P03372 whole entry, looked up, the tested form may be a part): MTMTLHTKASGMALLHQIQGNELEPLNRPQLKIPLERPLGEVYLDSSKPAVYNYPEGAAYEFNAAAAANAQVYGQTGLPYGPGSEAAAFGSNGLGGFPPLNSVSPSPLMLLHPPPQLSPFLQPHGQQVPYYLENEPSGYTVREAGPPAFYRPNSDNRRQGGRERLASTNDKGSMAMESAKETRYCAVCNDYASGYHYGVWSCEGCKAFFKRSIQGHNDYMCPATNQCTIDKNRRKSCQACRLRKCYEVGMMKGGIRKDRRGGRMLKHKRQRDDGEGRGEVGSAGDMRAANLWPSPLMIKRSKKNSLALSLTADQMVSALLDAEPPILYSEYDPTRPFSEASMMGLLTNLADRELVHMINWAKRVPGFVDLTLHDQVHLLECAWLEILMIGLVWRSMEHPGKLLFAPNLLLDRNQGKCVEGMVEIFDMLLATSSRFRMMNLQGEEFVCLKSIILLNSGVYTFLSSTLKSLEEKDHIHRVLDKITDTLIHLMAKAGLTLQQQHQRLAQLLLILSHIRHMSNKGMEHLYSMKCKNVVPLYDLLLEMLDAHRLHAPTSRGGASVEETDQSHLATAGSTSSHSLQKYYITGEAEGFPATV
# Estrogen-related receptor gamma (Homo sapiens), sequence (P62508 whole entry, looked up, the tested form may be a part): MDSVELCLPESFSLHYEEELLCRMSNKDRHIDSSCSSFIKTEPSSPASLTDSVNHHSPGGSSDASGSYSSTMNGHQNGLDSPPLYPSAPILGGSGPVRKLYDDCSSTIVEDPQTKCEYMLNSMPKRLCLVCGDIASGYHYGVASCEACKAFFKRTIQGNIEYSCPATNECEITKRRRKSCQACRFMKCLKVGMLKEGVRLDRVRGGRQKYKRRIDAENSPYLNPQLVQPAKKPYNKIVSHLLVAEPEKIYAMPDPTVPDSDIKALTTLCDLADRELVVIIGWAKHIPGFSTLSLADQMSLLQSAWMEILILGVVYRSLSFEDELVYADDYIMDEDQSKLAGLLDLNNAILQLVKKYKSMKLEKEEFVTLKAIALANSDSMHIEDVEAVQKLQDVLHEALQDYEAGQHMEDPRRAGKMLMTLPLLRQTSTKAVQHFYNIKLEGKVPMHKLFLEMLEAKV
# Steroid hormone receptor ERR1 (Homo sapiens), sequence (P11474 whole entry, looked up, the tested form may be a part): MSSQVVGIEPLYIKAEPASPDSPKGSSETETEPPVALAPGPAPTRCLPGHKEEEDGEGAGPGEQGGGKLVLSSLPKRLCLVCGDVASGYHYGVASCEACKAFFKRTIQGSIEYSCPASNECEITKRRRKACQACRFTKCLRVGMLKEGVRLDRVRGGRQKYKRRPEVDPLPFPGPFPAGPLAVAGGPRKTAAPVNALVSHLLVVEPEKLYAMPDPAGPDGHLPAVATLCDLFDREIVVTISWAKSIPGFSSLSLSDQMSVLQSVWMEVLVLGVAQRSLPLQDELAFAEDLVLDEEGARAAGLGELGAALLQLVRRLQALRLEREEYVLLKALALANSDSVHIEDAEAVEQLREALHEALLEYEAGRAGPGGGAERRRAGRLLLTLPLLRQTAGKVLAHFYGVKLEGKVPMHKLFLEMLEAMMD
# Nuclear receptor subfamily 1 group I member 3 (Homo sapiens), sequence (Q14994 whole entry, looked up, the tested form may be a part): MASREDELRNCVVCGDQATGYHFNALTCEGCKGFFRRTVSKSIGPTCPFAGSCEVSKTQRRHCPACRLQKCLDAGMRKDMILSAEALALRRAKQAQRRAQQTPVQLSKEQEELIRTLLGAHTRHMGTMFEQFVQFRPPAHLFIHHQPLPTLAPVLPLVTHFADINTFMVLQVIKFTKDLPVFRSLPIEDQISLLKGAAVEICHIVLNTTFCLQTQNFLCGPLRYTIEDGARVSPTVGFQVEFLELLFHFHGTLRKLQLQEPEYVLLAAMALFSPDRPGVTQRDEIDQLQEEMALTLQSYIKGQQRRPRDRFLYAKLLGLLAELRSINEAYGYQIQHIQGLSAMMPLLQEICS
compound,measurement,setting,value
CCCCCC(C)OC(=O)COc1ccc(Cl)c2cccnc12 (stereo not given),outcome,[1],inactive
same,outcome,[2],inactive
same,outcome,[3],inactive
same,outcome,[4],inactive
same,outcome,[5],inactive
same,outcome,[6],inactive
O=C1C=CC(=O)N1c1cccc(N2C(=O)C=CC2=O)c1,outcome,[1],inactive
same,outcome,[7],inactive
same,outcome,[8],inactive
same,outcome,[3],inactive
same,outcome,[9],inactive
same,outcome,[5],inactive
FCOC(C(F)(F)F)C(F)(F)F,outcome,[1],inactive
same,outcome,[2],inactive
same,outcome,[3],inactive
same,outcome,[10],inactive
same,outcome,[4],inactive
same,outcome,[5],inactive
same,outcome,[6],inactive
O=C(O)CCC(F)(F)C(F)(F)C(F)(F)C(F)(F)C(F)(F)F,outcome,[1],inactive
same,AC50,[7],118 µM (active)
same,outcome,[7],inactive
same,outcome,[8],inactive
same,outcome,[3],inactive
same,outcome,[5],inactive
C=CC(F)(F)C(F)(F)C(F)(F)C(F)(F)F,outcome,[1],inactive
same,outcome,[2],inactive
same,outcome,[3],inactive
same,outcome,[4],inactive
same,outcome,[9],inactive
same,outcome,[6],inactive
Clc1ccc2c(Cl)ccnc2c1,outcome,[1],inactive
same,outcome,[7],inactive
same,outcome,[8],inactive
same,outcome,[3],inactive
same,outcome,[5],inactive
O=C(F)C(F)(F)C(F)(F)C(F)(F)C(F)F,outcome,[1],inactive
same,outcome,[7],inactive
same,outcome,[8],inactive
same,outcome,[3],inactive
same,outcome,[10],inactive
same,outcome,[4],inactive
same,outcome,[5],inactive
same,outcome,[6],inactive
CC1CCC(C(=O)O)CC1 (stereo not given),outcome,[1],inactive
same,outcome,[7],inactive
same,outcome,[8],inactive
same,outcome,[3],inactive
same,outcome,[10],inactive
same,outcome,[9],inactive
same,outcome,[5],inactive
same,outcome,[6],inactive
O=CC(F)(F)C(F)(F)C(F)(F)C(F)F,outcome,[1],inactive
same,outcome,[7],inactive
same,outcome,[8],inactive
same,outcome,[3],inactive
same,outcome,[4],inactive
same,outcome,[9],inactive
same,outcome,[5],inactive
same,outcome,[6],inactive
CCCCCCCCCC=CCC1CC(=O)OC1=O (stereo not given),outcome,[1],inactive
same,outcome,[7],inactive
same,outcome,[3],inactive
COC(=O)C(F)(F)C(F)(F)C(F)(F)C(F)(F)C(F)(F)F,outcome,[1],inactive
same,outcome,[8],inactive
same,outcome,[3],inactive
same,outcome,[10],inactive
COC(=O)C(F)(F)C(F)(F)C(F)(F)F,outcome,[1],inactive
same,outcome,[7],inactive
same,outcome,[3],inactive
same,outcome,[10],inactive
same,outcome,[4],inactive
same,outcome,[5],inactive
O=C(O)CCC(F)(F)C(F)(F)C(F)(F)C(F)(F)C(F)(F)C(F)(F)F,outcome,[1],inactive
same,AC50,[7],46.1 µM (active)
same,outcome,[3],inactive
same,outcome,[10],inactive
same,outcome,[4],inactive
same,outcome,[5],inactive
Brc1ccc(Oc2ccc(Br)cc2Br)cc1,outcome,[1],inactive
same,outcome,[8],inactive
same,outcome,[3],inactive
same,outcome,[10],inactive
OCC1CCC(CO)CC1 (stereo not given),outcome,[1],inactive
same,outcome,[7],inactive
same,outcome,[3],inactive
same,outcome,[5],inactive
same,outcome,[6],inactive
Cc1ccccc1OCC(=O)O,outcome,[1],inactive
same,outcome,[7],inactive
same,outcome,[3],inactive
same,outcome,[10],inactive
same,outcome,[5],inactive
same,outcome,[6],inactive
CCCCCCCCCCCCOC(=O)c1cc(O)c(O)c(O)c1,outcome,[1],inactive
same,AC50,[7],11.1 µM (active)
same,AC50,[3],11.1 µM (active)
same,outcome,[10],inactive
same,outcome,[5],inactive
same,AC50,[6],45.1 µM (active)
